Reference: PubChem BioAssay AID624117 (National Center for Advancing Translational Sciences (NCATS), 2012)
Results filed as inconclusive are left out. Where a call stands in place of a potency, no number is given. Calls of active or inactive are those of the source. Calls follow the shape of the dose curve; as a rule, active = well fitted curve in the direction sought with a large enough effect; inconclusive = small, poorly fitted or top-dose-only effect, or another doubt; inactive = no such curve, though single readings can be large or run the other way.
Potency is read from the fitted curve at half-maximal effect.

Test: qHTS Assay for Rab9 Promoter Activators: Hit Validation Using Renilla Luciferase Read-Out
Settings: Huh7 NPC1 promoter Renilla luciferase reporter, 24 h; series mostly up to 76.9 µM
Outline: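 Hit validation in Huh7 NPC promoter-luciferase reporter line: compound treatment 24 h at 37 deg C, then luminescence measured after 10 min room-temperature incubation with […] reagent.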
In the case of `Cc1ccc(NC(=O)COC(=O)C2C3CC4OC(=O)C2C4C3)cc1Cl` (stereo not drawn), the Potency is reported as “inactive”. With `NCCOc1ccccc1-c1ccccc1` the Potency was “inactive”. With `COc1ccc(NC(=O)CSc2ccc([N+](=O)[O-])cc2)cc1S(=O)(=O)N1CCOCC1` the Potency was “inactive”. With `CC(=O)Nc1nnc(SCC(=O)NCCOc2ccccc2)s1` the Potency was “inactive”. In the case of `O=C(Nc1ccc(-c2nc3cccnc3s2)cc1)c1ccc(Cl)nc1`, the Potency is reported as “inactive”. With `O=C(CN1C(=O)COc2ccc(Cl)cc21)NCC1CCCO1` (stereo not drawn) the Potency was “inactive”. For `CCCOC(=O)Cn1cnc2scc(-c3ccc(OC)cc3)c2c1=O`, the Potency was “inactive”. In the case of `O=C(NCCc1ccccc1)c1cc2ncc(Br)cn2n1`, the Potency is reported as “inactive”. For `CCc1cc(C(=O)Nc2ccccc2)cs1`, the Potency was “inactive”. In the case of `O=C(CSc1nnc(-c2ccccn2)o1)Nc1ccccc1F`, the Potency is reported as “inactive”. For `CCC(=O)Nc1cc(-c2cc3ccccc3oc2=O)ccc1OC`, the Potency was “inactive”. In the case of `CC(C)C1(CCNC(=O)c2cccs2)CCOC(C)(C)C1` (stereo not drawn), the Potency is reported as “inactive”. For `C=CCc1ccc(OCCOCCNCCOC)c(OC)c1`, the Potency was “inactive”. For `O=C(CSc1nnc(-c2csc3c2CCCC3)o1)Nc1ccccc1`, the Potency was “inactive”. In the case of `Cc1ccc(C(=O)c2cncc(Br)c2)cc1`, the Potency is reported as “inactive”. In the case of `COCc1cc(C)nc(N/N=C/c2ccc(-c3ccc(Cl)cc3[N+](=O)[O-])o2)c1C#N`, the Potency is reported as “inactive”. With `Cc1ccc(S(=O)(=O)N2CCN(c3cnn(C)c(=O)c3Cl)CC2)cc1` the Potency was “inactive”. In the case of `COc1cccc(NC(=O)CN2C(=O)CSc3ccc(S(=O)(=O)N4CCC(C)CC4)cc32)c1`, the Potency is reported as “inactive”. In the case of `CCCC(C)NC(=O)c1ccc(OCc2ccc(Cl)cc2)c(OC)c1` (stereo not drawn), the Potency is reported as “inactive”. With `O=C(CSc1nnc(-c2ccc([N+](=O)[O-])cc2)o1)Nc1ccccn1` the Potency was “inactive”. In the case of `COc1ccccc1N(C(=O)c1snc(C(N)=O)c1N)C(C(=O)NC1CCCCC1)c1cccc(OC)c1OC` (stereo not drawn), the Potency is reported as “inactive”. For `O=C(CSc1nnc(-c2ccccn2)o1)Nc1ccccc1Cl`, the Potency was “inactive”. With `CC(C)(C)C(=O)N/C(N)=N/c1nc2ccccc2o1` the Potency was “inactive”. In the case of `CC(C)CC(=O)N1CCN(c2ccc(NC(=O)c3ccco3)cc2)CC1`, the Potency is reported as “inactive”. For `COC(=O)c1sccc1NC(=S)OC`, the Potency was “inactive”. In the case of `Cc1cccc(N2CCN(C(=S)c3ccccc3)CC2)c1`, the Potency is reported as “inactive”. For `COc1ccc2oc(=O)c(C(=O)NC(C)c3ccccc3)cc2c1` (stereo not drawn), the Potency was “inactive”. With `Cc1ccc(C(=O)Nc2ccc(N3CCN(C)CC3)nc2)cc1` the Potency was “inactive”. With `N#C/C(=N\Nc1ccc(Cl)cc1)C(=N)N1CCCCC1` the Potency was “inactive”. For `Cc1cccc(NC(=O)CSc2nc3ccccc3o2)c1`, the Potency was “inactive”. For `O=C(c1cccc(Oc2ccc([N+](=O)[O-])cc2)c1)N1CCOCC1`, the Potency was “inactive”. With `CCCCCCOc1ccc(OC(=O)c2cccnc2)cc1` the Potency was 2070 nM (active). In the case of `Cc1ccc(NC(=O)Nc2cccc3ccccc23)cc1`, the Potency is reported as “inactive”. For `CCOc1ccc(CNC(=O)C2CCCN(S(C)(=O)=O)C2)cc1OC` (stereo not drawn), the Potency was “inactive”. With `Cc1ccccc1NC(=O)CSc1ccc(-c2cccnc2)nn1` the Potency was “inactive”. With `COc1ccccc1C(=O)Nc1nnc(SCC(=O)NC2CCCC2)s1` the Potency was “inactive”. For `Cc1nc(-c2ccccn2)sc1C(=O)Nc1ccc(F)cc1F`, the Potency was “inactive”. With `N#CC/C(N)=N/NC(=O)CCCNc1ncc(C(F)(F)F)cc1Cl` the Potency was “inactive”.
